D2 antagonist: antagonists of human D2 dopamine receptor; P14416; inhibition, % at 10 µM; HEK293 TREx D2 cells, calcium flux, dopamine EC80; AID 485344; hit rate 2% among 340,000; in the data active means inhibition above about 30%; inactive means below that, where a call was filed
Target sequence (P14416 whole entry, looked up): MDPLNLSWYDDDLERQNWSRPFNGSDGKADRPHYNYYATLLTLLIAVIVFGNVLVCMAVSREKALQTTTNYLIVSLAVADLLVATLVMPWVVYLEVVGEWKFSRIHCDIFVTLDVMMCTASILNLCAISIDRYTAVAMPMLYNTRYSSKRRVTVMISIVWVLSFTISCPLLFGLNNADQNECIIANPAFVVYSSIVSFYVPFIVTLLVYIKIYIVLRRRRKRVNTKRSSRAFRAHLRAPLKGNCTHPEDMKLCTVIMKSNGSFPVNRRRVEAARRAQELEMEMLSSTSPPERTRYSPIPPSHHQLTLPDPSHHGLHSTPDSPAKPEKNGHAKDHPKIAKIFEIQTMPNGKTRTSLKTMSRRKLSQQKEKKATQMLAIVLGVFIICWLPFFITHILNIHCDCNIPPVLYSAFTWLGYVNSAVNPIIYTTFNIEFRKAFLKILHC
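Read-out: kinetic calcium fluorescence (1 cycle/s) in inducible HEK293 T-REx D2 cells after an EC80 dopamine addition that followed 180 s compound preincubation. Loss of the dopamine response indicates antagonism.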
D2 ag-1: D2 dopamine receptor (human) agonism; P14416; HEK293 T-REx D2 cells, calcium flux agonist mode; activation, % at 2 µM; hit rate 0.53% among 340,000; AID 485358;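 active means activation over 3 SD above normal in the single-dose calcium agonist read, cut at about 30% in these data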
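Tetracycline-induced HEK293 Trex cells with D2 receptor force-coupled to calcium signaling, plated overnight at 30 C and loaded with no-wash calcium dye. Calcium flux read kinetically for 180 s after compound addition; responses flag agonists.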
D2 ag-2: activates the human D2 dopamine receptor. P14416. DiscoveRx PathHunter D2 beta-arrestin, luminescence, 90 min; 100% = 57 uM dopamine signal. activation, % (test concentration not listed). hit rate 0.084% among 360,000. AID 624465; in the data active means activation above about 40%
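Agonist mode: compounds alone added to overnight-plated D2 PathHunter cells for 90 min at 37 C, with 57 uM final dopamine (EC100) defining full response. Beta-arrestin recruitment detected by chemiluminescent reagent, read after 1 h at ambient temperature.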
D2 PAM-1: positive allosteric modulators of human D2 dopamine receptor | P14416 | HEK293 T-REx D2, calcium flux, EC20 dopamine potentiation | potentiation, % at 10 µM | hit rate 0.34% among 340,000 | AID 485347;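 active means potentiation over 3 SD above the plate norm, cut at about 30% in these data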
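Potentiation of an EC20 dopamine calcium response is measured in a force-coupled, tetracycline-inducible Hek293 Trex D2 line. Compound-only kinetic reads over 180 s flag agonists before dopamine addition.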
D2 PAM-2: positive allosteric modulators of human D2 dopamine receptor. P14416. DiscoveRx D2 beta-arrestin cells, luminescence, 90 min; 100% = 57 uM dopamine signal. potentiation, % (no concentration beside the values). hit rate 0.23% among 360,000. AID 624464; in the data active means potentiation above about 50%
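PathHunter beta-arrestin assay in DiscoveRx D2 cells. Compounds were added with an EC20 of dopamine (50 nM final) for 90 min at 37 deg C. Luminescence was read 1 h after detection reagent, with 57 uM dopamine as the EC100 control.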
Numbers stand for hits. Hits are enriched below; roughly 2.4% of the tested compounds scored in any of these assays.

Cc1ccc(S(=O)(=O)/N=C2/C=C(C3C(=O)CC(C)(C)CC3=O)C(=O)c3ccccc32)cc1 was read as D2 antagonist inactive, D2 ag-1 inactive, D2 ag-2 inactive, D2 PAM-1 inactive and D2 PAM-2 110.1.
`O=C(CSc1nc2ccccc2[nH]1)Nc1c(F)c(F)c(F)c(F)c1F` gave D2 antagonist inactive, D2 ag-1 inactive, D2 ag-2 inactive, D2 PAM-1 43.0 and D2 PAM-2 inactive.
`Cc1ccc(COC(=O)c2cccc(S(=O)(=O)N3CCCCC3)c2)cc1` gave D2 antagonist inactive, D2 ag-1 inactive, D2 ag-2 inactive, D2 PAM-1 inactive and D2 PAM-2 inactive.
For COc1ccc(C)cc1NC(=O)CCCN1C(=O)C(c2ccccc2)Oc2cccnc21 (stereo unspecified) the results were D2 antagonist 37.9, D2 ag-1 inactive, D2 ag-2 inactive, D2 PAM-1 inactive and D2 PAM-2 inactive.
CC(c1ccco1)N(C(=O)c1ccc(Cl)s1)c1ccccn1 (stereo unspecified) was read as D2 antagonist inactive, D2 ag-1 34, D2 ag-2 inactive, D2 PAM-1 inactive and D2 PAM-2 inactive.
For COC(=O)c1nn(-c2ccccc2)c2nnc(Cc3ccc(C)cc3)c(=O)n12 the results were D2 antagonist inactive, D2 ag-1 inactive, D2 ag-2 inactive, D2 PAM-1 inactive and D2 PAM-2 inactive.
Screening O=C(N/N=C/c1cccnc1)C1CCCCC1 returned D2 antagonist inactive, D2 ag-1 inactive, D2 ag-2 inactive, D2 PAM-1 32.0 and D2 PAM-2 inactive.
COc1ccc(-c2cc(C(=O)Nc3cc(Br)ccc3O)no2)cc1 was read as D2 antagonist 36, D2 ag-1 inactive, D2 ag-2 inactive, D2 PAM-1 inactive and D2 PAM-2 inactive.
`O=C(CC1SC(N2CCCCC2)=NC1=O)Nc1cccc(C(F)(F)F)c1` (stereo unspecified) gave D2 antagonist 79, D2 ag-1 inactive, D2 ag-2 inactive, D2 PAM-1 inactive and D2 PAM-2 inactive.
Screening CC(C)C(=O)Nc1nnc(S(=O)(=O)N2CCCCCC2)s1 returned D2 antagonist inactive, D2 ag-1 inactive, D2 ag-2 inactive, D2 PAM-1 inactive and D2 PAM-2 inactive.
`CCCn1c2ccccc2c2cnn(CC(=O)Nc3ccccc3OC)c(=O)c21` gave D2 ag-1 inactive and D2 PAM-1 inactive.
Screening CCn1c(=O)c2ccccc2n(CC(=O)NC2CCCCC2)c1=O returned D2 antagonist 41.7, D2 ag-1 inactive, D2 ag-2 inactive, D2 PAM-1 inactive and D2 PAM-2 inactive.
For CN1CCN(C2=Cc3ccc(Cl)cc3Sc3ccc(F)cc32)CC1 the results were D2 antagonist 103, D2 ag-1 inactive, D2 ag-2 inactive, D2 PAM-1 inactive and D2 PAM-2 inactive.
For Cc1ccc(Cl)cc1-n1ncc2c(Nc3cccc(C)c3C)ncnc21 the results were D2 ag-1 inactive and D2 PAM-1 inactive.
O=C(OCC(=O)N1CCCc2ccccc21)c1ccc(S(=O)(=O)C(F)F)cc1 was read as D2 antagonist 42.3, D2 ag-1 inactive, D2 ag-2 inactive, D2 PAM-1 inactive and D2 PAM-2 inactive.
For O=c1[nH]c(NCCCO)nc2c1C1(CCCC1)Cc1ccccc1-2 the results were D2 antagonist inactive, D2 ag-1 inactive, D2 ag-2 inactive, D2 PAM-1 inactive and D2 PAM-2 inactive.
`N/C(Cc1ccc(Cl)c(Cl)c1)=N\OC(=O)c1cccs1` gave D2 antagonist inactive, D2 ag-1 inactive, D2 ag-2 inactive, D2 PAM-1 inactive and D2 PAM-2 81.
CCc1nn2c(=O)cc(COC(=O)CNC(=O)c3ccccc3)nc2s1 was read as D2 PAM-1 inactive.
`CCCCOc1ccc(CN(C)c2ncnc(N)n2)cc1` gave D2 antagonist 30.7, D2 ag-1 inactive, D2 ag-2 inactive, D2 PAM-1 inactive and D2 PAM-2 inactive.
Cc1[nH]c2ccc(C(=O)NCCc3ccccc3Cl)cc2c1C was read as D2 PAM-1 inactive.
`O=C(c1ccco1)N1CCN=C1SCc1ccccc1Cl` gave D2 antagonist inactive, D2 ag-1 inactive, D2 ag-2 inactive, D2 PAM-1 inactive and D2 PAM-2 inactive.
COc1cc(OC)c(NC(=O)Nc2c(C)n(C)n(-c3ccccc3)c2=O)cc1Cl was read as D2 ag-1 inactive and D2 PAM-1 inactive.
For COc1ccc(OC)c(CNc2ncnc3c2nc2n3CCCC2)c1 the results were D2 ag-1 inactive and D2 PAM-1 inactive.
CCOc1ccc(N2C(=O)CC(NC3CCCCNC3=O)C2=O)cc1 (stereo unspecified) was read as D2 antagonist 45.3, D2 ag-1 inactive, D2 ag-2 inactive, D2 PAM-1 inactive and D2 PAM-2 inactive.
Screening CSc1cccc(NC(=O)c2ccc3c(c2)CCCN3S(C)(=O)=O)c1 returned D2 ag-1 inactive and D2 PAM-1 inactive.
`Cc1ccc(C(=O)NCCc2nnc3ccc(SCC(=O)Nc4ccccc4C)nn23)cc1` gave D2 antagonist 41, D2 ag-1 inactive, D2 ag-2 inactive, D2 PAM-1 inactive and D2 PAM-2 inactive.
`CCN1CCOC(=O)C1CC(=O)Nc1ccc(Br)cc1` (stereo unspecified) gave D2 ag-1 inactive and D2 PAM-1 inactive.
`O=C(CC1SC(N2CCOCC2)=NC1=O)Nc1ccc(F)cc1` (stereo unspecified) gave D2 ag-2 inactive and D2 PAM-2 inactive.
Cc1c(Cl)cccc1-n1ncc(C(=O)Nc2ccc3c(c2)OCCO3)c1C1CCN(C(=O)OC(C)(C)C)CC1 was read as D2 ag-1 inactive and D2 PAM-1 inactive.
Cc1ccc(C(=O)NCc2ccccc2CN2CCCC2)cc1S(=O)(=O)N1CCOCC1 was read as D2 antagonist 51, D2 ag-1 inactive, D2 ag-2 inactive, D2 PAM-1 inactive and D2 PAM-2 inactive.
For Cc1cccc(-n2c(CNC(=O)c3cccc(F)c3)nnc2SCC(=O)Nc2ccccc2F)c1 the results were D2 ag-1 inactive and D2 PAM-1 inactive.
Screening CN(C)CCC=C1c2ccccc2C=Cc2ccccc21 returned D2 antagonist 49, D2 ag-1 inactive, D2 ag-2 inactive, D2 PAM-1 inactive and D2 PAM-2 inactive.
`OC(CN1CCN(c2ccccc2Cl)CC1)c1ccccc1` (stereo unspecified) gave D2 antagonist 86, D2 ag-1 inactive, D2 ag-2 inactive, D2 PAM-1 inactive and D2 PAM-2 inactive.
`COc1ccc(Br)cc1C1C(C(=O)Nc2ccc(C)cc2C)=C(C)Nc2ncnn21` (stereo unspecified) gave D2 ag-1 inactive and D2 PAM-1 inactive.
O=C1CC(N2CCN(c3ccccc3)CC2)C(=O)N1c1ccc2c(c1)OCCO2 (stereo unspecified) was read as D2 antagonist 38, D2 ag-1 inactive, D2 ag-2 inactive, D2 PAM-1 inactive and D2 PAM-2 inactive.

Screening results deposited in PubChem BioAssay by National Center for Advancing Translational Sciences (NCATS).
